# Mtb FBA inh = Mtb fructose-bisphosphate aldolase inhibition | P9WQA3 | purified M. tuberculosis FBA, fluorescence read-out | inhibition, % at 1 µM | 360,000 compounds, 2.3% hits | AID 588726; in the data active = inhibition above about 27%;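 also: 0% = vehicle and 100% = reference inhibitor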
# Target sequence (P9WQA3 whole entry, looked up): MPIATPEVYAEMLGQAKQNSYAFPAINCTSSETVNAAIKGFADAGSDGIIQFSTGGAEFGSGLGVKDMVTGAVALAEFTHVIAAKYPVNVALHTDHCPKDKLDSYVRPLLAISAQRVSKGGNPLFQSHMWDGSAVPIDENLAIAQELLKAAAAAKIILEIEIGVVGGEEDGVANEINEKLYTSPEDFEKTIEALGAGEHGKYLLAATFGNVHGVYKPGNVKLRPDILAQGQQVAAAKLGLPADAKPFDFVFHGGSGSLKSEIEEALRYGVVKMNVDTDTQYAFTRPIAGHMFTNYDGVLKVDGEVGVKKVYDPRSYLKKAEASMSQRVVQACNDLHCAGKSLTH
# GDH-TPI counter = GDH-TPI coupled enzyme inhibition counter-screen. GDH-TPI coupled enzyme counterscreen, NADH absorbance. inhibition, % at 4.8 µM. 360,000 compounds, 1.2% hits. AID 588335; in the data active = inhibition above about 30%;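 also: 0% = DMSO wells and 100% = wells lacking the enzyme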
# Anthrax LF inh2 = blocks Bacillus anthracis lethal factor protease; inhibition, % at 10 µM; P15917; 360,000 compounds, 0.12% hits; AID 588501; multiplex microsphere protease cleavage assay, LF; also: plate controls were buffer without enzyme for full effect and enzyme alone for no effect
# BoNT-A LC inh2 = blocks Botulinum neurotoxin A light chain protease; multiplex microsphere protease substrate cleavage, flow cytometry; inhibition, % at 10 µM; 360,000 compounds, 0.17% hits; also: plate controls were buffer without enzyme for full effect and enzyme alone for no effect
# BoNT-F LC inh = blocks Botulinum neurotoxin F light chain protease. Multiplex microsphere protease cleavage assay, flow cytometry. inhibition, % at 10 µM. 360,000 compounds, 0.22% hits. AID 588497; in the data active = inhibition above about 35%, passing the limit was not always enough; inconclusive = no clear call, values can overlap the other calls; also: plate controls were buffer without enzyme for full effect and enzyme alone for no effect
# Bead autofluor = counter-screen for toxin protease inhibitors: compound fluorescence; compound autofluorescence counterscreen, microsphere flow cytometry; stronger effect = higher value; fluorescence intensity (no concentration beside the values); 360,000 compounds, 3.1% hits; AID 624483; in the data active = fluorescence intensity above about 16000; inconclusive = no clear call, values can overlap the other calls
# Starred values were filed as active, the others as inactive; ? = inconclusive; / = no result given; + = active, no number; ! = not active in a repeat. Sampled rows, rich in hits. Any-hit rate of the full collection: about 6.7%. Rule as the data show it, unless noted: active = inhibition above about 30%; inconclusive = no clear call, values can overlap the other calls; inactive = below that.
SMILES,Mtb FBA inh,GDH-TPI counter,Anthrax LF inh2,BoNT-A LC inh2,BoNT-F LC inh,Bead autofluor
COCCOC(=O)C1=C(C)Nc2nc(C)nn2C1c1ccc(F)cc1 (stereo not drawn),-1,0,6,?,4,18889*!
COCCNC(=O)c1ccc2c(c1)nc(C)n2-c1cccc(Cl)c1,0,-4,-16,-1,6,3878
Cc1ccc(C)c(N(CC(=O)Nc2ccc(-c3nc4ccc(C)cc4s3)cc2)S(C)(=O)=O)c1,24,16,2,0,4,2400
CC(=O)Nc1ccc(NC(=O)c2cc(C)nn2-c2ccccc2)cc1,2,3,0,?,-3,22454*
Clc1ccc(C(c2nnnn2C2CCCC2)N2CCN(Cc3ccncc3)CC2)cc1 (stereo not drawn),4,16,1,0,-12,2469
Cc1cc(C)nc(N/C(=N\S(=O)(=O)Cc2ccccc2)Nc2ccc(F)c(Cl)c2)n1,2,-1,2,-1,-8,2944
COCc1nnc(NS(=O)(=O)c2ccc(C)cc2)s1,-3,-5,-9,0,-7,8493
Clc1ccc2nc(-c3ccccc3)c(CN3CCOCC3)n2c1,5,-9,4,0,-2,23584*
CCn1c(NCc2ccco2)nc2c1c(=O)n(C)c(=O)n2C,4,-12,1,-1,-2,21102*
Cc1ccc(-n2nc(C(=O)O)cc2-c2ccccc2)cc1,0,-7,-2,-4,-7,22097*
COC(=O)c1cccc(S(=O)(=O)N2CCCC2)c1,4,-4,-2,0,2,2380
Cc1ccc(C(=O)NC(C)C2CCCO2)o1 (stereo not drawn),-2,2,0,0,5,6076
O=c1[nH]c(-[n+]2ccc3ccccc3c2)c(/C=N/N=C(\[O-])c2ccccc2)s1,3,31*,-2,2,-2,5244
COC(=O)c1ccc(CSc2nc3scc(-c4cccs4)c3c(=O)[nH]2)o1,-2,-4,1,?,4,20323*
CCSc1cnnc2ccccc12,0,24,1,0,-1,2932
CCOc1cc(/C=C2/NC(=O)N(CC(=O)Nc3cccc(C)c3)C2=O)ccc1OCC(N)=O,3,38*,0,-1,1,4533
CCN(C)c1cc2c(c3c1ccn3C)C1CCC2C1 (stereo not drawn),0,/,-7,0,4,4116
COCC(C)NC(=O)C(C)Oc1ccccc1 (stereo not drawn),-4,11,-2,0,-2,2082
N#Cc1c(C(F)(F)F)cc(-c2cccc(Cl)c2)[nH]c1=O,156*,3,-3,-1,-23,3755
COc1ccc(C2/C(=C(/O)c3ccc(C)cc3)C(=O)C(=O)N2c2ccccn2)cc1OC (stereo not drawn),0,32*,5,-1,-5,4892
COc1ccccc1Oc1c(C)oc2c(CN(C)C)c(O)ccc2c1=O,+,23,-2,-1,-5,7517
COC(=O)[C@H](Cc1ccccc1)NC(=O)NCCC1=CCCCC1,0,-1,0,?,-2,24338*
CN(CCCNC(=O)C1CCN(S(=O)(=O)c2cccc3nsnc23)CC1)Cc1ccccc1,-4,8,1,0,4,4671
Cc1nnc(SCC(=O)NCc2ccccc2)[nH]c1=O,-1,6,-1,-3,-6,17403*
CNc1ccc(Cl)cc1C(N)=O,113*,9,-5,2,?,?
SMILES,Mtb FBA inh,GDH-TPI counter,Anthrax LF inh2,BoNT-A LC inh2,BoNT-F LC inh,Bead autofluor
Cc1ccc2c(c1)N(C(=O)CCC(=O)NCc1cccc(Cl)c1)CC(C)O2 (stereo not drawn),1,0,-4,0,6,6047
O=C(O)CN1C(=O)CSc2ccccc21,-1,6,0,0,0,9223
Clc1ccc(CNCCc2ccc3c(c2)OCO3)cc1,1,-12,0,0,3,3787
Cc1ccnc(N2CCC(C(=O)Nc3ccc4c(c3)CCC4)CC2)n1,4,5,-2,-1,-4,17140*
CCCc1cc(NCCCN(C)C)n2c(nc3ccccc32)c1C#N,112*,6,-7,-2,-16,3172
COc1ccccc1CN1CC(C(=O)N2CCC(OC)CC2)CCC1=O (stereo not drawn),4,-3,8,0,-4,6036
N#Cc1c(C(F)(F)F)cc(-c2ccc(Cl)cc2)[nH]c1=O,177*,4,-3,0,0,4160
COc1ccc(-c2sc3cc(OC)c(OC)cc3c2C#CCCO)cc1,24,26,-2,1,-6,3842
COCCOC(=O)c1c(C)nc(SCC(=O)Nc2ccc(OC)cc2)c(C#N)c1-c1ccco1,-1,3,4,0,?,4271
CCOC(=O)C1=C(C)N(C)C(=S)NC1c1ccc(Cl)cc1Cl (stereo not drawn),0,17,-2,0,-7,2308
Cc1cc2ccccc2c(=O)n1CC(=O)NCC(=O)N1CCN(c2ccccc2)CC1,3,2,-3,-3,-5,23551*
Cn1c(SCc2c(F)cccc2Cl)nnc1-c1cccs1,0,4,/,/,/,/
N#C/C(=C\c1ccco1)C(=O)NCC1CCCO1 (stereo not drawn),0,46*,0,0,9,10598
CCCCc1cc(=O)oc2c(CN(C)C)c(O)c(Cl)cc12,/,12,-2,0,-3,23705*
CCN1CCN(C(C)C(=O)NC2CCCCC2)CC1 (stereo not drawn),1,4,1,-1,-5,?
O=C(CCC1COc2ccccc2O1)NC1CCCCC1 (stereo not drawn),-1,-9,0,0,2,23549*
CN1CCN(c2ccc([N+](=O)[O-])cc2C(=O)c2ccc(Br)cc2)CC1,-3,9,-6,-2,-3,23704*
COc1cc(/C=N/N=C(\N)c2nonc2N)cc(OC)c1O,-2,36*,-8,-2,-5,4109
N#CCc1ccc(NS(=O)(=O)c2cccs2)cc1,0,3,-2,-1,-3,16560*
O=C(O)CC(c1ccccc1)N1C(=O)c2ccccc2C1=O (stereo not drawn),-2,1,-6,1,1,4210
CCOc1cccc(/C=C/c2cc(C(=O)O)c3ccccc3n2)c1OC,-8,48*,3,0,-4,3159
CC(C)(C)C1(c2ccccc2)NC(=O)N(CC(=O)N2CCOCC2)C1=O (stereo not drawn),-1,-2,-3,?,2,19617*
COc1ccc(/C=C/C(=O)NC(=S)NNC(=O)c2cccnc2)cc1OC,-2,38*,-4,-1,3,3301
